D2 ag-1 = agonists of human D2 dopamine receptor; activation, % at 2 µM; HEK293 T-REx D2 cells, calcium flux agonist mode; P14416; 340,000 compounds, 0.53% hits;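 active = activation over 3 SD above normal in the single-dose calcium agonist read, cut at about 30% in these data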; note: 0% is about no effect
Target sequence (P14416 whole entry, looked up): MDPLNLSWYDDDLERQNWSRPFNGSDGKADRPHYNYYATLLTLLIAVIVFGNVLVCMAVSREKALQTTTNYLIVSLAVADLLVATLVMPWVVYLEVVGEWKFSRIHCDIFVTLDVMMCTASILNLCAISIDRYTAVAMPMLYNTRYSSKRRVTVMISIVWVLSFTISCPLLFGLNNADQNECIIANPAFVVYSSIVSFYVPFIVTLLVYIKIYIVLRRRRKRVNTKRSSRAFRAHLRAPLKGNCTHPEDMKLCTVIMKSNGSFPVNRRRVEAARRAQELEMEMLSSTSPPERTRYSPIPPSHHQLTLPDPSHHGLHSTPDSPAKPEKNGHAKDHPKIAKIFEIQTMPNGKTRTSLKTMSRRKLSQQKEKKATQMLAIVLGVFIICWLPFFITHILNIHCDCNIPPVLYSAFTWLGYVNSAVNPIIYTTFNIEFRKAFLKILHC
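Tetracycline-induced HEK293 T-REx cells with force-coupled D2 receptor, plated overnight at 30 C, loaded with no-wash calcium dye. After a 10 s baseline, compound was pin-added and calcium flux read kinetically for 180 s; calcium rises flagged agonists.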
D2 PAM-1 = positive allosteric modulators of human D2 dopamine receptor; HEK293 T-REx D2, calcium flux, EC20 dopamine potentiation; potentiation, % at 10 µM; 340,000 compounds, 0.34% hits; AID 485347;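 active = potentiation over 3 SD above the plate norm, cut at about 30% in these data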; note: 0% is about no effect
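Tetracycline-induced Hek293 Trex D2 cells, force-coupled to calcium, loaded with no-wash calcium dye. Compound added with 180 s kinetic read for agonism, then EC20 dopamine and a further 180 s read for potentiation.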
D2 PAM-2 = positive allosteric modulators of human D2 dopamine receptor; DiscoveRx D2 beta-arrestin cells, luminescence, 90 min; 100% = 57 uM dopamine signal; AID 624464; P14416; potentiation, % (no concentration beside the values); 360,000 compounds, 0.23% hits; in the data active = potentiation above about 50%; inconclusive = mostly about 30% to 49%
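PathHunter beta-arrestin assay in DiscoveRx D2 cells. Compounds were added with an EC20 of dopamine (50 nM final) for 90 min at 37 deg C. Luminescence was read 1 h after detection reagent, with 57 uM dopamine as the EC100 control.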
D2 ag-2 = activates the human D2 dopamine receptor; P14416; DiscoveRx PathHunter D2 beta-arrestin, luminescence, 90 min; 100% = 57 uM dopamine signal; activation, % (test concentration not listed); 360,000 compounds, 0.084% hits; in the data active = activation above about 40%; inconclusive = between about 15% and that limit
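Agonist mode: compounds alone added to overnight-plated D2 PathHunter cells for 90 min at 37 C, with 57 uM final dopamine (EC100) defining full response. Beta-arrestin recruitment detected by chemiluminescent reagent, read after 1 h at ambient temperature.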
D2 antagonist = antagonists of human D2 dopamine receptor. 340,000 compounds, 2% hits. P14416. inhibition, % at 10 µM. HEK293 TREx D2 cells, calcium flux, dopamine EC80. AID 485344; in the data active = inhibition above about 30%; inactive = below that, where a call was filed; note: 0% is about no effect
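Overnight-induced (tetracycline, 30 C) HEK293 T-REx cells carrying force-coupled D2 receive a no-wash calcium dye, then compound, then EC80 dopamine at 180 s; signals are read kinetically throughout.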
An asterisk follows results filed as active; ? = inconclusive; . = no result given. A selection: hits, their analogues and other compounds. The true share with any hit is near 2.4%.

SMILES	D2 ag-1	D2 PAM-1	D2 PAM-2	D2 ag-2	D2 antagonist
COc1cccc(CN2C(=O)C(C)N(C(=O)c3ccccc3)c3ccccc32)c1 (configuration not stated)	2	31*	-1	-6	-21
O=C(CN1C(=O)COc2ccccc21)NCCCN1CCN(Cc2ccccc2)CC1	1	-16	-18	-1	10
CCOC(=O)c1ccc(NC2=CC(=O)C(=O)c3ccccc32)cc1	0	-6	112*	10	-8
CCc1cc2c(cc3c(=O)n(CCCC(=O)NCc4cccc(Cl)c4)ncn32)s1	0	7	.	.	.
COc1cc(OC)c(NC(=O)c2ccc3c(c2)N(Cc2ccc(C)cc2)CCS3)cc1Cl	0	-5	.	.	.
COc1ccc(NC(=O)C2CCN(S(=O)(=O)c3ccc4c(c3)CCCC(=O)N4)CC2)cc1Cl	0	3	.	.	.
NS(=O)(=O)c1cccc(NC(=O)COC(=O)C2(c3cccc(F)c3)CCCC2)c1	-2	-8	7	4	51*
O=C(CN1CCCCC1)Nc1ccc(C(F)(F)F)cc1Cl	-1	-1	1	-2	-29
COc1cc(OC)c(NC(=O)CSCc2nc(-c3ccc(OC)c(OC)c3)no2)cc1Cl	1	2	.	.	.
Cc1ccc(NC(=S)NC2CCN(Cc3ccccc3)CC2)cc1C	3	-24	?	-9	78*
COc1ccc(N(Cc2cc3cc(OC)ccc3[nH]c2=O)S(=O)(=O)c2ccc(NC(C)=O)cc2)cc1	0	-20	50*	2	-7
CC(=NO)c1ccc2c(c1)C(=NO)c1ccccc1-2	.	.	83*	13	.
CCc1nnc2c(N3CCN(c4cccc(C)c4)C(C)C3)nc3ccccc3n12 (configuration not stated)	0	1	.	.	.
CC(C)(C)c1ccc(OCC(=O)NNC(=O)C2CCCO2)cc1 (configuration not stated)	0	-2	1	-3	5
Cc1ccc(N2CCN(C(=O)CCS(=O)(=O)c3cc4c(cc3Cl)NC(=O)CO4)CC2)c(C)c1	1	4	.	.	.
Clc1ccc(CCNC(c2nnc(-c3ccccc3)o2)c2ccccc2Cl)cc1 (configuration not stated)	-1	-4	.	.	.
O=C(N/N=C/c1ccco1)c1cc(-c2ccccc2)nc2ccccc12	0	-20	-35	-3	37*
CCOc1ccc(NC(=O)C2CCC(CNc3c(N4CCC(C)CC4)c(=O)c3=O)CC2)cc1 (configuration not stated)	0	4	6	-3	31*
COc1ccc(-n2ccn(CC(=O)Nc3ccc(C)cc3C)c(=O)c2=O)cc1	-1	-9	.	.	.
N#Cc1c2c(c(NCc3ccco3)n3c1nc1ccccc13)CCC2	0	4	-2	-2	0
Cc1c(/C(Cc2ccccc2)=N/O)c2ccccc2n1C	4	-2	0	-3	37*
CCSc1nnc(NC(=O)c2ccc(Br)s2)s1	1	0	-18	-2	-11
COc1ccc(NC(=O)N2CCCC(C(=O)NC(C)C)C2)cc1 (configuration not stated)	0	-3	4	-1	33*
CCN(CC)C(=O)C1=C(C)N(Cc2ccc(F)cc2)C(=O)C(CC(=O)NC(c2ccccc2)c2ccccc2)C1 (configuration not stated)	.	.	.	0	.
CCN(CC)S(=O)(=O)c1cccc(C(=O)NCC2(N3CCOCC3)CCCCC2)c1	0	3	-2	-4	39*
SMILES	D2 ag-1	D2 PAM-1	D2 PAM-2	D2 ag-2	D2 antagonist
COc1ccc(S(=O)(=O)NCc2cccn2Cc2cc(C)ccc2C)cc1OC	0	0	.	.	.
COC(=O)/C(=C/Nc1ccc(O)cc1)[N+](=O)[O-]	0	4	86*	10	-9
COc1cc(OC)c(NS(=O)(=O)c2cc(-c3cnc(C4CC4)o3)ccc2C)cc1Cl	.	0	.	.	.
CCC(=O)N1CCc2cc(OC)c(OC)cc2C1COc1ccc(C(=O)OC)cc1 (configuration not stated)	0	40*	-2	-2	-5
Cc1ccc(C(=O)Nc2cccc(C(F)(F)F)c2)cc1NC(=O)c1c[nH]c2cc(C(F)(F)F)ccc2c1=O	.	.	-3	1	.
O=c1oc2ccccc2c(Nc2ccc(O)cc2)c1[N+](=O)[O-]	1	-5	-4	-3	-13
Cc1c(C(=O)O)sc2ncnc(N3CCCCC3C)c12 (configuration not stated)	0	33*	-14	0	-1
COc1cc(CN2CCc3ccccc3C2)ccc1O	5	-22	-30	-2	19
CCOc1ccc(OCCn2nnc3ccccc3c2=O)cc1	-1	52*	-5	4	7
CN(C)S(=O)(=O)n1cnc([C@H]2c3c(ncn3Cc3ccccc3)C[C@H]3COC(=O)[C@@H]32)c1	0	10	-3	-5	-1
COc1ccc(CN2C3CCCC2CC(NC(=O)Nc2ccccc2)C3)cc1 (configuration not stated)	0	-24	-45	-5	80*
CCOCCCNC(=O)C(c1ccc(Cl)cc1)N(Cc1cccs1)C(=O)c1ccc(NC(C)=O)cc1 (configuration not stated)	-1	1	.	.	.
CCOC(=O)c1ccc(NC(=O)Oc2ccccc2)cc1	1	33*	-4	0	-2
CC1=C(C(=O)OCCOc2ccccc2)C(c2coc3ccccc3c2=O)C2=C(CCCC2=O)N1 (configuration not stated)	1	43*	-3	-1	-21
COc1cc(CCC(=O)Nc2cccc(S(=O)(=O)N(C)C)c2)cc(OC)c1OC	0	5	-5	-3	39*
O=C(COC(=O)/C=C/c1cccs1)Nc1ccc(F)cc1	0	11	-6	-1	6
COc1cc(NC(=O)N2c3ccccc3Sc3ccccc32)c(C(=O)O)cc1OC	0	-1	3	50*	8
Cc1ccnc(NC(NC(=O)C(C)C)(C(F)(F)F)C(F)(F)F)c1	0	4	-9	-2	32*
S=c1[nH]c(-c2ccccc2)cn1/N=C/c1ccc(Br)cc1	0	-25	-18	-1	36*
NC(=O)c1cccnc1	2	-10	-14	-7	40*
Cn1c(N)c(C(=O)CSc2nnnn2-c2ccccc2)c(=O)n(C)c1=O	7	-13	1	2	39*
COc1ccc2ccccc2c1/C=N/Nc1cccc(C(=O)O)c1	0	10	12	6	14
C/C(N)=C(/C#N)C(=O)COC(=O)c1cc(-c2ccc(Br)cc2)nc2ccccc12	2	-12	-1	7	47*
CCCN(CCC)C(=O)CSc1nnc2cc(C)c3cc(C)cc(C)c3n12	-1	15	.	.	.
Cc1ccc(N2CCN(CC(O)COc3ccc([N+](=O)[O-])cc3)CC2)cc1 (configuration not stated)	0	-14	-9	3	10
O=C(Cn1cc(SCc2ccc(Cl)cc2)c2ccccc21)N1CCCC1	0	3	.	.	.
Cc1ccccc1OCC(=O)NCC(=O)N/N=C/c1cccc([N+](=O)[O-])c1	1	-2	.	.	-8
O=c1[nH]c2ccccc2cc1CN(CC1CCCO1)S(=O)(=O)c1ccccc1 (configuration not stated)	0	-25	0	5	35*
